In the supplement of paper PMC10105736:

How the values were obtained:
Test in all cases: MAPPIT interaction score (arbitrary units); higher = stronger binary interaction signal, active = hit call of the paper;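 active = MAPPIT score above the 99th percentile of random reference set scores in the same batch; inactive = at or below it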
GstE4 = settings: MAPPIT configuration: N-C; pair source set: RRS
PGRP-LE = settings: pair source set: Lit-BM-16
Wee1 = settings: MAPPIT configuration: N-N; pair source set: Curagen_high_conf
Hsp27 = settings: MAPPIT configuration: N-N; pair source set: Curagen_low_conf
HP5 = settings: MAPPIT configuration: N-N; pair source set: Curagen_low_conf
Hsp60B = settings: MAPPIT configuration: N-N; pair source set: Lit-BS-16
Hsc70-1 = settings: MAPPIT configuration: N-N; pair source set: DPIM
Hrb27C = settings: MAPPIT configuration: N-N; pair source set: Lit-BM-16
HP6 = settings: MAPPIT configuration: N-N; pair source set: screen_1
Hmg-2 = settings: MAPPIT configuration: N-C; pair source set: screen_3
Hn = settings: MAPPIT configuration: N-N; pair source set: Curagen_high_conf
jbug = settings: MAPPIT configuration: N-C; pair source set: screen_3
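Further: HEK293T cells with Epo stimulation, STAT-responsive firefly luciferase reporter, fold induction versus unstimulated cells divided by the larger fold induction of two negative controls lacking either bait or prey.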

B1: PGRP-LE (protein)
chain: MSESGIKKLSQERTREWLASQEDEELESIAESSVVDSLDYDYTEEEEDADQNTSEEISTMTLGTQIATKKHSIISDTIRDLMNSINSIQTLGNVNISNSTNVHIGNVTNINGNIQIIADGLTQNRRDRRHVSPPRDNAPKTPTHFEDDYQDESEERVRSDVFIRRQKFKIPKELSAIIPRSSWLAQKPMDEPLPLQLPVKYVVILHTATESSEKRAINVRLIRDMQCFHIESRGWNDIAYNFLVGCDGNIYEGRGWKTVGAHTLGYNRISLGISFIGCFMKELPTADALNMCRNLLARGVEDGHISTDYRLICHCQCNSTESPGRRLYEEIQTWPHFYNIEEEEQ
For B1, the MAPPIT interaction score (GstE4) was 0.646 (inactive), the MAPPIT interaction score (PGRP-LE; MAPPIT configuration: N-C) was 3.96 (active) and the MAPPIT interaction score (PGRP-LE; MAPPIT configuration: N-N) was 4.49 (active). For the same binder, the MAPPIT interaction score (Wee1) was 2.63 (active).

B2: Lis-1 (protein)
chain: MKMVLSQRQREELNQAIADYLGSNGYADSLETFRKEADLSTEVEKKFGGLLEKKWTSVIRLQKKVMELEAKLTEAEKEVIEGAPTKNKRTPGEWIPRPPEKFSLTGHRASITRVIFHPIFALMVSASEDATIRIWDFETGEYERSLKGHTDSVQDVAFDAQGKLLASCSADLSIKLWDFQQSYECIKTMHGHDHNVSSVAFVPAGDYVLSASRDRTIKMWEVATGYCVKTYTGHREWVRMVRVHIEGSIFATCSNDQTIRVWLTNSKDCKVELRDHEHTVECIAWAPEAAASAINEAAGADNKKGHHQGPFLASGSRDKTIRIWDVSVGLCLLTLSGHDNWVRGLAFHPGGKYLVSASDDKTIRVWDLRNKRCMKTLYAHQHFCTSIDFHKAHPYVISGSVDQTVKVWECR
For B2, the MAPPIT interaction score (Hsp27) was -0.515 (inactive).

B3: ZIPIC (protein)
chain: MNCCICQFSVRVPKDIHTDTVGHPPVLISELVLQCTRGTNYVLTEESSTICKKCCEKLARYHKSIQIARKLRGEILELIHSPYMSKDHKQTSYKEDDLDRETTISKFDGNIEEAQQQDEEEQELESVGTTVTLVGPAGIVEEVAEEEHTFIIKQSEEEDEFHSVDLELDIDNEIIINEEEAHEVEEVAHEIEEVAHEIEEEDLLPHDKQEAQEEDFFKEDTMSDFDEHLDGAIEYIISDGEDQEQDNESSGEYTVNIQCPSCPEKFSSRRAYNVHTKREHFPGYVCDQCGKTLQSYSGFIGHLQNHEPVKQFACPVCPERFSRKFRLKHHMAWHSGETPYQCDVCSKRFVHKVALYKHKMIHDSETKRLECQVCGFKTRTKAHLERHMRSHTGDKPFACPVCNKRFSQMYNMKAHLREHESPGTNRHRRFHCSKCTHTFINEQNYDAHVQRDDCTPV
In the case of B3, the MAPPIT interaction score (HP5) is reported as 0.196 (inactive).

B4: Sf3b3 (protein)
chain: MYLYNLTLQKATGVTHAVHGNFSGGKQQEVLLSRGKSLELLRPDSNTGKVHTLLSTEIFGCVRALMAFRLTGGTKDYIVVGSDSGRIVILEYNPSKNALEKVHQETFGKSGCRRIVPGQYFAIDPKGRAVMIGAVEKQKLAYIMNRDTQARLTISSPLEAHKSNTLTYHMVGVDVGFDNPMFACLEIDYEEADMDPSGDAAQRTQQTLTFYELDLGLNHVVRKYSEPLEEHANFLVSVPGGNDGPSGVLICSENYLTYKNLGDQHDIRCPIPRRRNDLDDPERGMIFICSATHRTKSMYFFLLQTEQGDIFKITLETDDDVVSEIKLKYFDTVPPATAMCVLKTGFLFVASEFGNHYLYQIAHLGDDDDEPEFSSAMPLEEGETFFFAPRALKNLVLVDELPSFAPIITSQVADLANEDTPQLYVLCGRGPRSTLRVLRHGLEVSEMAVSELPGNPNAVWTVKKRADDEFDAYIIVSFVNATLVLSIGETVEEVTDSGFLGTTPTLCCAALGDDALVQVYPDGIRHIRSDKRVNEWKAPGKKSITKCAVNQRQVVITLSGRELVYFEMDPTGELNEYTERSEMPAEIMCMALGTVPEGEQRSWFLAVGLADNTVRILSLDPNNCLTPCSMQALPSPAESLCLVEMGHTESTTQGGLDDDAPAQRSGNNKGTIYLNIGLSNGVLLRTVLDPVSGDLADTRTRYLGSRPVKLFRIKMQGSEAVLAMSSRTWLSYYHQNRFHLTPLSYETLEYASGFSSEQCSEGIVAISTNTLRILALEKLGAVFNQVAFPLQYTPRTFVIHPDTGRMLIAETDHNAYTEDTKSARKEQMAEEMRSAAGDEERELAREMANAFINEVLPEDVFSSPKAGLGLWASQIRCLDAMHGQTMFSVPLTQNEAIMSMAMLKFSIAADGRYYLAVGIAKDLQLNPRISQGGCIDIYKIDPTCSSLEFMHRTDIDEIPGALCGFQGRLLAGCGRMLRIYDFGKKKMLRKCENKHIPYQIVNIQAMGHRVYVSDVQESVFFIRYRRAENQLIIFADDTHPRWVTATTLLDYDTIAIADKFGNLSIQRLPHSVTDDVDEDPTGTKSLWDRGLLSGASQKSENICSFHVGEIIMSLQKATLIPGGSEALIYATLSGTVGAFVPFTSREDYDFFQHLEMHMRNENPPLCGRDHLSYRSSYYPVKNVLDGDLCEQYLSIEAAKQKSIAGDMFRTPNQICKKLEDIRTRYAF
B4 was tested, and the MAPPIT interaction score (Hsp60B) was 1.36 (inactive).

B5: caly (protein)
chain: MNAAGGGSGAQAAAVAAGNNSLSHNALLSTASGATTMPMAQLADGWLELESDPGLFTLLLKDFGCHDVQVEEVYDLQKPIESPYGFIFLFRWIEERRARRKIVETTAEIFVKDEEAISSIFFAQQVVPNSCATHALLSVLLNCNENNLQLGDTLSRLKTHTKGMSPENKGLAIGNTPELACAHNSHAMPQARRRLERTGAGVSSCRFTGEAFHFVSFVPINGQLFELDGLKPYPMNHGGWEDSEDWTDKFRRVMAERLGIATGEQDIRFNLMAVVPDRRIAITHKLKMLRTNQAIVSGTLQKLLKADEQGESGNGDSQRPDTPTTLLEPSAFTARDLQSLLKNLDTEIAINEQHLADENDRRHMFKVDASRRTHNYDKFICTFLSMLAHQGVLGELVSQHLLPSKKVSGQGAANRISKQSTTASAGGSTAAGTASTPKTQQQQAAAAKNGKSPSKTPGRRRKGRNKCRKRK
B5 was tested, and the MAPPIT interaction score (Hsc70-1) was 2.29 (inactive).

B6: sqd (protein)
chain: MAENKQVDTEINGEDFTKDVTADGPGSENGDAGAAGSTNGSSDNQSAASGQRDDDRKLFVGGLSWETTEKELRDHFGKYGEIESINVKTDPQTGRSRGFAFIVFTNTEAIDKVSAADEHIINSKKVDPKKAKARHGKIFVGGLTTEISDEEIKTYFGQFGNIVEVEMPFDKQKSQRKGFCFITFDSEQVVTDLLKTPKQKIAGKEVDVKRATPKPENQMMGGMRGGPRGGMRGGRGGYGGRGGYNNQWDGQGSYGGYGGGYGGYGAGGYGDYYAGGYYNGYDYGYDGYGYGGGFEGNGYGGGGGGNMGGGRGGPRGGGGPKGGGGFNGGKQRGGGGRQQRHQPY
For B6, the MAPPIT interaction score (Hrb27C) was -0.206 (inactive).

B7: dmt (protein)
chain: MVRTRPVPCVPSPDVNTATRRNPGRPKKQSIGADLSTTISKPGRPKKLSIGADLTTIRKPGRPKKLGADLTTIIRKPGRPTKLSNKQSLTALNEPECRIRKCVVKIRRIKVKNGVVSEISRNDAPDVDASTFEPARNSTMYIPSKVQKSTQPQNIKENVAGPETSPCQQRIRSKSPSGPAAEISPKKPPRFFHRDQPLTRTRSSVTRNVFDFLSQSQIEDDSDREDPAADIIQRLVKDGKACVMVRSRKIGKPRAKRTAKKVRPVGNRRKVSTKDNEPEPVKVVPKSIEPRLQKPSRSLSTIFEPEEDYSNDSEHGYVQPIEVPVQVHVEPSTSKQAHEGAYSNLARSVMLNQTQAQNPLPSTDRRRELINMARQLVSTPLNRRAPPVTDVSATTTALSPIAHQSPNAVRTAGGKSPWRVSDDSPLPNTFMFGFNNSQMPSYSSDHVQRRHVYVPDSPVEHAENIPHEESICPPLHEQNHDSNANDSNEENRPPPTISKSMSINDQESEENAENFVHLPNPRRTLQKRTPFKDINILEVVTLPSWKKNVTATVSKEITPTRVAPRPMATSSPAQRSQTRSNLFGFDDDFACEDIPRKSTTPSKGIAPTSMSLNREVTPALANRNQTEVNTFGCNEILPCENIPKEKETNTEERTSSSQNLFGFDEFITESQDSPANFTGLSQNVNLHDKLHRLAELRPRDGELPQVSYTSIRSDCLGESHSKQTDIRYMLCSTMIAPPRPAKRKPAAPTARESMGLFRVDQDEPEQSFADKQPRRTYVKERPQRKRKKRVQILYIESESEDEDEQDSHDKSLDSPEKKRHHVKRPRRDIEHEAKLEQFVTSFNKQCEEVEKFPVIIE
With B7 the MAPPIT interaction score (HP6) was 4.14 (active).

B8: Sas10 (protein)
chain: MDSDGDDYVMSGSDQEYDDEEREILEDLRKQRKKPHDPVQEVLGFSDDDDDDDDDDEEEQQDVAELMRDSDIEGAEDDDRDLPNTMDWGSKRSTYYNTDFVDQDYSSYNAQEEEQARAEEEEAKKIQLRLAKRMSEADFQLDNVEAAPAGSSDDNELSHITKVTSDLAGLSERERRQLMHSESPEFIILTQDFQQHLDEVKNLLKPVLNYVRKHDVPMVPALQYAGLCHTVLTTYCSNVAFYLLLKARRIDVKAHPVIRRLVQLKDLIEELKPRYEEYIRPQLEALLERIEDGDAFTVLDVAQRKAKLQILNKYNDGQQASVSSDDDDNDDDDDAESKEKDLQEEAGEEEEEEDARRGITYQMAKNKGLTPHRKKELRNPRVKHRGKYRKALIRRKGAVRTVRKELQRYGGELSGIKAGVTKSVKFRT
With B8 the MAPPIT interaction score (Hmg-2) was 0.087 (inactive).

B9: mael (protein)
chain: MAPKKHSGFMMFVNEWRNRNAEGRRMTLAQAVSHCGTIWEKMNTQQRGPYNSGGKDANVAQRAKRESSNGHGQVDKAQREATESLMDMKRTIERLVLNAKMSHDLENAKFVFVAFNYFTKALTTDVYVPAEFAACEYSLKEGIRSIYSTMIDPGQIIFGQGSDALLHSSTTHDLPLPPNALGEKNMTKLYRNIVDYLSKCQGKGKTLVVFTPAENITMVKSCFRYLECDDDFRDGGEKIQVFDIQYLLFILKKEVMNVADLNDEKINKFATDAFFKKDFFEFTAGIACQYHEDNDRTKYCTQSMVTRWAYTFTDFMCGDLAITVQPGKHIPAQTKPNYLIISSYASSLDHESSFDSFYSLPGSGVKKESQPEACSLSSSRLSVASSSYKPIDHTSFAANLNEVSEFPSLGMRNSSKHHGIAASAQREWNARNLPTHSRLIRKVSDNDFSVNGADGKLKK
For B9, the MAPPIT interaction score (Hsc70-1) was 2.36 (inactive).

B10: Nelf-E (protein)
chain: MVYIHFPNNLTEEEQMLQAKYQKLKKKKKALQAHKAPKPEPESSLTLKRPTDARDAREVARKLIKSGAIPAIQKQTKQDQTSFKRPKGQERAKRSTSETTVASYQPFSSTQNDVAQETIISEIIKEEPRRQNLYQHFATERDREERGMPEKVPMDTAQPEKPRAGNTIFVSGNKVTEDFLKKTFNDYGTIVNVSMEIEKSRGFVSFAKPESADRAIAEIHGKNVNGINLQVQLARRQPQIEPINDASSSAVWSSIAASKSQKGSHKDHREMVQYDEDFLL
In the case of B10, the MAPPIT interaction score (Hn) is reported as 0.208 (inactive) and the MAPPIT interaction score (jbug) is reported as 0.0879 (inactive).
